Screening data (PubChem)
A selection: hits, their analogues and other compounds. The true share with any hit is near 7.3%.
FMDV antiviral: blocks foot and mouth disease virus | FMDV antiviral cell-based qHTS | Potency, µM (series often up to 57.9 µM), inactives show at the top dose activity change, negative = inhibition, hits mostly inhibitors | 410,000 compounds, 1.2% hits | AID 1159524; calls by dose curve; tested in HEK293T cells; also: read-out not given here; potency is read from the fitted curve at half-maximal effect; nearly all actives have a fitted effect of over 45% in size
HCMV antiviral: human cytomegalovirus inhibition. activity change, negative = inhibition, % at 57.5 µM. AID 1259415. HFF cells, HCMV-luciferase reporter, 72 h; stronger effect = lower value. 410,000 compounds, 4.5% hits; in the data active = activity change below about -60%; inconclusive = no clear call, values can overlap the other calls; inactive = above about -39%
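HFF cells seeded 16 h at 37C, treated with compounds, infected with luciferase-reporter HCMV at MOI 1 PFU/cell; luciferase read at 72 h post infection, normalized to buffer-only and Salinomycin controls.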
AmpC detergent: blocks E. coli AmpC beta-lactamase in detergent assay | AmpC hydrolysis of nitrocefin, absorbance 480 nm, 0.01% Triton | Potency, µM (top dose mostly 114 µM), for the others: at the top dose activity change, negative = inhibition, hits mostly inhibitors | 370,000 compounds, 0.041% hits | AID 485294;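 also: potency is read from the fitted curve at half-maximal effect; 0% = no-compound wells and -100% = no-enzyme wells; nearly all actives have a fitted effect of over 25% in size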
Target sequence (P00811 whole entry, looked up): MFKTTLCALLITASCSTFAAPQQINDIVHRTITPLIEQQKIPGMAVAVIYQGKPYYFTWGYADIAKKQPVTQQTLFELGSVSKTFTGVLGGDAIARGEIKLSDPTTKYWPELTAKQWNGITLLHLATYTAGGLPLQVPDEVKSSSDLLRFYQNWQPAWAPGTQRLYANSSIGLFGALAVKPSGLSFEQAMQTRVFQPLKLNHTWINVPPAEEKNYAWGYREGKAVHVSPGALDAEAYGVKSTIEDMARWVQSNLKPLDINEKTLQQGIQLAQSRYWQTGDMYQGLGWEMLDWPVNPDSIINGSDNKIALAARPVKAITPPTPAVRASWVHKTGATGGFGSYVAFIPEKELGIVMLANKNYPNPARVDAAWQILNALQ
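AmpC (5.3 nM in the dispensed reagent) in 20 mM phosphate pH 7.0 with 0.01% (detergent screen) or 0.0001% Triton X-100 was preincubated with compounds for 15 min at room temperature. Nitrocefin was then added from an 800 uM solution, and hydrolysis was followed at 480 nm.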
AmpC inh no detg: blocks E. coli AmpC beta-lactamase in detergent-free assay | AmpC nitrocefin hydrolysis, absorbance 480 nm, 0.0001% Triton | AID 485341 | 330,000 compounds, 0.52% hits | Potency, µM (doses to about 57.1 µM), for inactives: at the top dose activity change, negative = inhibition, usual class: inhibitors;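 also: potency is read from the fitted curve at half-maximal effect; plate controls were no compound for no effect and no enzyme for full effect; nearly all actives have a fitted effect of over 20% in size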
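AmpC (5.3 nM in the dispensed reagent) in 20 mM phosphate pH 7.0 with 0.01% (detergent screen) or 0.0001% Triton X-100 was preincubated with compounds for 15 min at room temperature. Nitrocefin was then added from an 800 uM solution, and hydrolysis was followed at 480 nm.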
HCV inhibitor: inhibitors of hepatitis C virus infection | Potency, µM (titrated, usually from 41.8 µM), for inactives: at the top dose activity change, negative = inhibition, actives largely listed as inhibitors | 340,000 compounds, 3.4% hits | AID 651820 | Huh7.5.1 HCVcc-Cre infection, luciferase reporter, 44 h; also: potency is read from the fitted curve at half-maximal effect
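A cell-based infection assay in which seeded cells (1,000 per well) receive test compound after 4 h, are inoculated with HCVcc-Cre at approximately 0.5 moi, and are incubated 44 h before luminescence detection.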
* hit, by the source's call; ? = inconclusive; · = no result given; ! = not active in a repeat; [ ] = another dose, or the depositor's remark. Unless noted, calls follow the shape of the dose curve; as a rule, active = well fitted curve in the direction sought with a large enough effect; inconclusive = small, poorly fitted or top-dose-only effect, or another doubt; inactive = no such curve, though single readings can be large; an effect the other way counts as inactive or inconclusive. Unless noted, % is scaled to controls: 0 for no effect and ±100 for the full control effect.

SMILES	FMDV antiviral	HCMV antiviral	AmpC detergent	AmpC inh no detg	HCV inhibitor
Cc1cccc(NC(=O)c2ccccc2OCC(=O)c2ccccc2)c1	1%	?	?	-15%	?
Cc1cc(Nc2cccc(Br)c2)c2ccccc2n1	?	-71*	·	·	7.1µM*
COc1ccc(Nc2cc(C)nc3ccccc23)cc1	-15%	?	-1%	·	?
COc1ccc(C)c2sc(N(CCN(C)C)C(=O)/C=C/c3cccs3)nc12	-17%	?	-3%	167%	14µM*
COc1ccc(-n2nc3c(N4CCCC(C(=O)NCc5ccc(C)cc5)C4)nnc(C)c3c2C)cc1 (stereo not drawn)	-3%	-72*	1%	·	·
Brc1cccc(-c2n[nH]c(-c3ccccc3)n2)c1	4%	121	-4%	8.9µM*	?
COc1ccc(NS(=O)(=O)c2cccc(NC(=O)NC3CCCCC3)c2)cc1	-17%	-60*	?	-31%	?
O=C(O)C(c1ccccc1)C1CCCCC1O (stereo not drawn)	-2%	19	·	·	14%
O=C(CSc1n[nH]c(-c2ccccc2)n1)NCCCc1ccccc1	-24%	-9	17%	·	·
CCN(Cc1ccncc1)C(=O)c1cc(COc2ccc(C)c(C)c2)on1	-17%	-74*	-6%	-31%	?
Cc1cccc(N2CCN(C(=O)CSc3nc4ccccc4nc3N3CC(C)OC(C)C3)CC2)c1C (stereo not drawn)	?	-5	?	-12%	6.3µM*
C=CCN1C(=O)/C(=C/c2cccs2)C(=O)NC1=S	-23%	16	-5%	-31%	25%
COC(=O)[C@]12CCCCC=C1N(CCc1ccc(OC)c(OC)c1)C(=O)[C@H](CC(=O)NCCC(C)C)C2	12%	30	·	·	·
Cc1ccc(OCC(=O)N(C)CC(=O)Nc2ccccc2Cl)c([N+](=O)[O-])n1	-11%	-84*	?	-18%	-2%
Cc1ccc2nc(Cl)c3cc(C(=O)N4CCCCC4)sc3c2c1	24%	-3	-8%	·	·
COc1cc2c(cc1OC)C(c1ccccc1)N(C(=O)CCl)CC2 (stereo not drawn)	7.1µM*	-99*	2%	-13%	-14%
COC1=C(Nc2ccc(O)cc2)C(=O)c2ccccc2C1=O	-9%	-14	-10%	-17%	?
CC(C)c1ccc(OCc2nnc(SCC(=O)N3CCCCC3)o2)cc1	0%	?	4%	90%	?
COc1ccc2nc(Sc3c([N+](=O)[O-])nc(C)n3Cc3ccccc3)[nH]c2c1	16µM*	28	?	-37%	?
CC(=O)c1ccc(NC(=O)CC2Nc3cccc4cccc(c34)NC2=O)cc1 (stereo not drawn)	-23%	54	?	16µM*	?
O=C(O)c1cn(-c2ccc(F)cc2)c2cc(Cl)c(F)cc2c1=O	-12%	-61*	?	-6%	0%
CC1(C)S[C@@H]2[C@H](NC(=O)[C@H](N)c3ccccc3)C(=O)N2[C@H]1C(=O)O	-6%	-60*!	45µM*	13µM*!	-15%[8.37 µM]
CCN(C=NC1=NN(c2cccc(C(F)(F)F)c2)CC1)CC	43%	-22	-12%	41%	11µM*
O=S1(=O)C=C(Sc2nc3cc(Cl)ccc3o2)c2ccccc21	28µM*	·	-1%	-35%	7.9µM*
CCOc1ccccc1Nc1ncnc2ccc(Br)cc12	-26%	-30	2%	-6%	22µM*
SMILES	FMDV antiviral	HCMV antiviral	AmpC detergent	AmpC inh no detg	HCV inhibitor
COc1cccc(OCC(Cn2c(C)nc3ccccc32)OC(C)=O)c1 (stereo not drawn)	-23%	-70*	-8%	85%	?
COc1ccc(-c2ccc(NC(=O)c3ccco3)cc2)nn1	11µM*	7	-14%	-21%	-20%
O=C(CN1CCOCC1)Nc1nc(-c2ccc(Cl)cc2)cs1	?	-26	-11%	58%	22µM*
CCCCN(C)C(=O)c1sc(=O)n(Cc2ccc(Cl)c(Cl)c2)c1C	-30%	-34	·	·	·
Cc1cccc(C)c1NC(=S)N1CCC(N(C)CC2CCCO2)CC1 (stereo not drawn)	-1%	-13	5%	-16%	21%
CCN(CC(=O)NCc1cccs1)C(=O)c1cc(Br)ccc1O	86%	26	·	-23%	0%
Cc1cc(S(=O)(=O)N(Cc2ccc(C(C)C)cc2)CC2CCCO2)ccc1-n1cnnn1 (stereo not drawn)	·	-77*	-12%	67%	?
COc1cccc(/C(C#N)=C/c2c(-c3ccc(Cl)cc3)nc3c(C)cccn23)c1	-14%	?	-2%	-21%	11µM*
Cn1c(=O)c2c(nc(Br)n2C/C=N/NC(N)=S)n(C)c1=O	-8%	-84*	-8%	4%	-16%
COc1ccc(-c2noc(CNC(=O)c3ccccc3Br)n2)cc1	-18%	-63*	18%	·	·
O=C(Cn1nc(-c2ccccc2)nc(Cc2ccccc2)c1=O)Nc1ccccc1	5%	-8	-1%	·	·
CCOc1ccc(OCC)c(NS(=O)(=O)c2cc(-c3cnc(C)o3)ccc2OC)c1	32%	-2	6%	·	·
O=C(CCC1CCN(C(=O)c2cncs2)CC1)Nc1ccccc1	?	0	1%	-12%	21%
CCOc1ccc(CN2CCc3nc(N4CCN(c5ncccn5)CC4)ncc3C2)cc1OC	?	?	9%	·	·
COc1ccc(N2C(=O)/C(=C/c3cccs3)C(=O)NC2=S)cc1	25µM*	-31	1%	-35%	-25%
COc1cc2c(cc1OC)/C(=C/c1ccc(Cl)cc1)C(=O)OC2	40µM*	0	-9%	44%	-5%
CCC(C)C1NC(=O)C(NC(=O)C(CC(C)C)N(C)C(=O)C2CCCN2C(=O)C(C)O)C(C)OC(=O)C(Cc2ccc(OC)cc2)N(C)C(=O)C2CCCN2C(=O)C(CC(C)C)NC(=O)[C@H](C)C(=O)[C@H](C(C)C)OC(=O)CC1O (stereo partly drawn)	?	-97*	·	·	?
N#C/C(=C(/O)CCl)c1nc2ccccc2[nH]1	35µM*	-70*	1%	-18%	?
Cc1cc(C)c[n+](CC(=O)c2ccc(NC(=O)c3ccccc3)cc2)c1	2%	-32	-6%	-13%	-1%
C#CCN(C[C@H]1[C@H](OC(=O)Nc2c(C)noc2C)[C@H](OC(=O)Nc2c(C)noc2C)CN(C(=O)OC(C)C)N1C(=O)OC(C)C)S(=O)(=O)c1ccc(C)cc1	·	-25	·	·	·
Cc1ccc(/C=C/C(=O)c2ccccc(=O)c2O)cc1C	?	-66*	?	-33%	?
O=C(Cc1ccc(-n2c(=O)c3sccc3n(CC(=O)Nc3ccccc3)c2=O)cc1)NCc1ccco1	-12%	-37	3%	-20%	0%
CSc1ccc(/C=C/C(=O)N2CCN(c3ccccn3)CC2)cc1	4%	·	4%	-47%	6%
COc1ccc(C(=O)NC(=S)Nc2ccccc2N2CCCCC2)cc1[N+](=O)[O-]	?	-11	-11%	-48%	13µM*
CC1(C)OC(=O)C=C[C@]2(C)[C@H]3CC[C@@]4(C)[C@H](C(=O)O)OC(=O)[C@H]5O[C@]54[C@]3(C)C(=O)C[C@@H]12	-24%	1	5%	-5%	12%
COc1ccc(-c2csc(C(C)(O)c3ccccc3)n2)cc1 (stereo not drawn)	-4%	12	·	·	·
